# Data reported in PubChem BioAssay (NCI).
# Compounds without any hit were thinned out: in the full panel of roughly 79,000, 15% have a hit. Unmarked numbers belong to inactive results. Calls of active or inactive are those of the source. Rule as the data show it: active = growth inhibition above about 70%; inactive = the rest.
# Key:
# [1] = NCI Yeast Anticancer Drug Screen. Data for the rad52 strain (AID 147);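 also: 0% = growth of vehicle-treated control cultures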; details: S. cerevisiae rad52 mutant growth inhibition, hits give high values
# In short: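 Measured: yeast growth inhibition. System: strain with a defined DNA damage repair alteration. Reference: vehicle-treated control cultures.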
# [2] = NCI Yeast Anticancer Drug Screen. Data for the wt1 strain (AID 149);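 also: 0% = growth of vehicle-treated wt1 cultures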; details: S. cerevisiae wt1 strain (SPY 50644) growth inhibition, hits give high values
# In short: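 Growth inhibition read against vehicle controls after compound exposure of the wt1 yeast strain.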
# [3] = NCI Yeast Anticancer Drug Screen. Data for the rad50EPP+ strain (AID 151);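 also: 0% = growth of vehicle-treated control cultures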; details: S. cerevisiae rad50 mutant strain, hits give high values
# In short: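 One strain with a rad50 alteration (rad50EPP+) was compound-treated, its growth then compared to that of vehicle controls.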
# [4] = NCI Yeast Anticancer Drug Screen. Data for the rad50 strain (AID 155);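 also: 0% = growth of vehicle-only cultures of the same strain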; details: S. cerevisiae rad50 strain growth inhibition, hits give high values
# In short: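 Readout: growth inhibition relative to vehicle-treated cultures. Compound exposure was carried out in a genetically defined yeast strain deficient in DNA damage repair.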
# [5] = NCI Yeast Anticancer Drug Screen. Data for the mec2-1 strain (AID 157); details: S. cerevisiae mec2-1 strain, hits give high values
# In short: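 Test agents were screened against the mec2-1 yeast strain, with defined DNA repair or cell cycle alteration. Growth was scored as inhibition against vehicle-only controls.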
# [6] = NCI Yeast Anticancer Drug Screen. Data for the rad14 strain (AID 159);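 also: 0% = growth of vehicle-treated control cultures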; details: S. cerevisiae rad14 strain growth inhibition, hits give high values
# In short: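 Growth inhibition vs vehicle controls; genetically altered yeast strain (DNA damage repair defect) treated with test compounds.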
# [7] = NCI Yeast Anticancer Drug Screen. Data for the sgs1 mgt1 strain (AID 161);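 also: 0% = growth of cultures given vehicle only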; details: S. cerevisiae sgs1 mgt1 strain, hits give high values
# In short: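 Read-out: growth inhibition vs vehicle controls. Cells: mutant yeast strain deficient in DNA damage repair.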
# [8] = NCI Yeast Anticancer Drug Screen. Data for the CLN2oe strain (AID 163);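 also: 0% = growth of vehicle-only control cultures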; details: S. cerevisiae CLN2oe strain, hits give high values
# In short: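 Here, growth inhibition in a cell-cycle-altered yeast strain after compound exposure was quantified against vehicle control growth.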
# [9] = NCI Yeast Anticancer Drug Screen. Data for the cln2 rad14 strain (AID 165);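 also: 0% = growth equal to vehicle treated cultures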; details: S. cerevisiae cln2 rad14 strain, hits give high values
# In short: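 Growth of compound-exposed yeast (cln2 rad14 genotype) measured and expressed as inhibition relative to vehicle.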
# [10] = NCI Yeast Anticancer Drug Screen. Data for the bub3 strain (AID 167); details: S. cerevisiae bub3 mutant strain, hits give high values
# In short: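 Readout: yeast growth inhibition, expressed relative to vehicle-only wells. The test organism is a mutant strain from a panel with lesions in DNA repair or checkpoint genes.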
# [11] = NCI Yeast Anticancer Drug Screen. Data for the wt2 strain (AID 169);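 also: 0% = growth of vehicle-treated yeast cultures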; details: S. cerevisiae wt2 strain growth inhibition, hits give high values
# In short: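 Genetically defined yeast strains from a DNA-repair/cell-cycle panel were used. Compound-exposed yeast growth was measured, and the inhibition was calculated relative to vehicle treatment.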
# [12] = NCI Yeast Anticancer Drug Screen. Data for the mlh1 strain (AID 171);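 also: 0% = growth of vehicle-treated control cultures of the same strain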; details: S. cerevisiae mlh1 strain growth inhibition, hits give high values
# In short: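 Here the genetically defined yeast mutant is grown with each compound, and the extent to which its growth falls below that of vehicle-exposed cells is reported.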
# [13] = NCI Yeast Anticancer Drug Screen. Data for the sgs1 strain (AID 173);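 also: 0% = growth of vehicle-only control cultures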; details: S. cerevisiae sgs1 mutant, hits give high values
# In short: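 Relative growth inhibition, referenced to vehicle, was determined in a yeast strain with a defined alteration affecting DNA damage repair or cell cycle control after compound exposure.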
# [14] = NCI Yeast Anticancer Drug Screen. Data for the mlh1 rad18 strain (AID 175); details: S. cerevisiae mlh1 rad18 strain growth inhibition, hits give high values
# In short: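 In this whole-cell yeast screen, a strain with altered DNA damage repair is challenged with compound, and its growth is measured against matched vehicle-treated controls.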
# [15] = NCI Yeast Anticancer Drug Screen. Data for the rad18 strain (AID 177); details: S. cerevisiae rad18 mutant growth inhibition, hits give high values
# In short: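 Screen uses a yeast strain with a defined lesion in DNA damage repair; compound effect is read as loss of growth compared to untreated vehicle cultures.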
# [16] = NCI Yeast Anticancer Drug Screen. Data for the mgt1 strain (AID 153); details: S. cerevisiae mgt1 mutant growth inhibition, hits give high values
# In short: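 After exposure of the mgt1 yeast mutant to compound, growth was measured and reported as inhibition compared with vehicle controls.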
# [17] = at 5.0 µM (retest, dose inferred, filed as 0.5)
# [18] = at 50.0 µM (retest, dose inferred, filed as 5.0)
smiles,measurement,setting,value
COC(=O)C1=C(C(=O)OC)C2OC1c1cc3ccccc3cc12,growth inhibition,[1]; at 1.2 µM,21%
same,growth inhibition,[1]; at 3.7 µM,33%
same,growth inhibition,[1]; at 11.0 µM,79% (active)
same,growth inhibition,[1]; at 33.0 µM,97% (active)
same,growth inhibition,[1]; at 100.0 µM,98% (active)
same,growth inhibition,[2]; at 1.2 µM,7%
same,growth inhibition,[2]; at 3.7 µM,14%
same,growth inhibition,[2]; at 11.0 µM,37%
same,growth inhibition,[2]; at 33.0 µM,97% (active)
same,growth inhibition,[2]; at 100.0 µM,99% (active)
same,growth inhibition,[3]; at 1.2 µM,34%
same,growth inhibition,[3]; at 3.7 µM,57%
same,growth inhibition,[3]; at 11.0 µM,79% (active)
same,growth inhibition,[3]; at 33.0 µM,93% (active)
same,growth inhibition,[3]; at 100.0 µM,96% (active)
same,growth inhibition,[4]; at 1.2 µM,18%
same,growth inhibition,[4]; at 3.7 µM,37%
same,growth inhibition,[4]; [17],76% (active)
same,growth inhibition,[4]; at 11.0 µM,76% (active)
same,growth inhibition,[4]; at 33.0 µM,97% (active)
same,growth inhibition,[4]; [18],100% (active)
same,growth inhibition,[4]; at 50.0 µM,99.6% (active)
same,growth inhibition,[4]; at 100.0 µM,98% (active)
same,growth inhibition,[5]; at 1.2 µM,59%
same,growth inhibition,[5]; at 3.7 µM,58%
same,growth inhibition,[5]; [17],58%
same,growth inhibition,[5]; at 11.0 µM,86% (active)
same,growth inhibition,[5]; at 33.0 µM,99% (active)
same,growth inhibition,[5]; [18],100% (active)
same,growth inhibition,[5]; at 50.0 µM,99.6% (active)
same,growth inhibition,[5]; at 100.0 µM,99% (active)
same,growth inhibition,[6]; at 1.2 µM,18%
same,growth inhibition,[6]; at 3.7 µM,24%
same,growth inhibition,[6]; at 11.0 µM,66%
same,growth inhibition,[6]; at 33.0 µM,99% (active)
same,growth inhibition,[6]; at 100.0 µM,99% (active)
same,growth inhibition,[7]; [17],92% (active)
same,growth inhibition,[7]; [18],100% (active)
same,growth inhibition,[7]; at 50.0 µM,99.7% (active)
same,growth inhibition,[8]; at 1.2 µM,45%
same,growth inhibition,[8]; at 3.7 µM,50%
same,growth inhibition,[8]; at 11.0 µM,80% (active)
same,growth inhibition,[8]; at 33.0 µM,97% (active)
same,growth inhibition,[8]; at 100.0 µM,99% (active)
same,growth inhibition,[9]; [17],16%
same,growth inhibition,[9]; [18],99% (active)
same,growth inhibition,[9]; at 50.0 µM,99.4% (active)
same,growth inhibition,[10]; at 1.2 µM,75% (active)
same,growth inhibition,[10]; at 3.7 µM,87% (active)
same,growth inhibition,[10]; [17],64%
same,growth inhibition,[10]; at 11.0 µM,89% (active)
same,growth inhibition,[10]; at 33.0 µM,99% (active)
same,growth inhibition,[10]; [18],99% (active)
same,growth inhibition,[10]; at 50.0 µM,99.4% (active)
same,growth inhibition,[10]; at 100.0 µM,99% (active)
same,growth inhibition,[11]; at 1.2 µM,13%
same,growth inhibition,[11]; at 3.7 µM,29%
same,growth inhibition,[11]; at 11.0 µM,76% (active)
same,growth inhibition,[11]; at 33.0 µM,99% (active)
same,growth inhibition,[11]; at 100.0 µM,99% (active)
same,growth inhibition,[12]; at 1.2 µM,19%
same,growth inhibition,[12]; at 3.7 µM,35%
same,growth inhibition,[12]; at 11.0 µM,85% (active)
same,growth inhibition,[12]; at 33.0 µM,99% (active)
same,growth inhibition,[12]; at 100.0 µM,99% (active)
same,growth inhibition,[13]; at 1.2 µM,24%
same,growth inhibition,[13]; at 3.7 µM,45%
same,growth inhibition,[13]; at 11.0 µM,89% (active)
same,growth inhibition,[13]; at 33.0 µM,99% (active)
same,growth inhibition,[13]; at 100.0 µM,99% (active)
same,growth inhibition,[14]; [17],96% (active)
same,growth inhibition,[14]; [18],99% (active)
same,growth inhibition,[14]; at 50.0 µM,99.5% (active)
same,growth inhibition,[15]; at 1.2 µM,50%
same,growth inhibition,[15]; at 3.7 µM,60%
same,growth inhibition,[15]; at 11.0 µM,92% (active)
same,growth inhibition,[15]; at 33.0 µM,98% (active)
same,growth inhibition,[15]; at 100.0 µM,99% (active)
CC1=C2C(=C[C@@](C)(CO)[C@@H]2O)C(=O)[C@](C)(O)C12CC2,growth inhibition,[1]; at 1.2 µM,2%
same,growth inhibition,[1]; at 3.7 µM,9%
same,growth inhibition,[1]; at 11.0 µM,21%
same,growth inhibition,[1]; at 33.0 µM,42%
same,growth inhibition,[1]; at 100.0 µM,74% (active)
same,growth inhibition,[2]; at 1.2 µM,1%
same,growth inhibition,[2]; at 3.7 µM,-1%
same,growth inhibition,[2]; at 11.0 µM,0%
same,growth inhibition,[2]; at 33.0 µM,0%
same,growth inhibition,[2]; at 100.0 µM,25%
same,growth inhibition,[3]; at 1.2 µM,-3%
same,growth inhibition,[3]; at 3.7 µM,-1%
same,growth inhibition,[3]; at 11.0 µM,1%
same,growth inhibition,[3]; at 33.0 µM,-2%
same,growth inhibition,[3]; at 100.0 µM,1%
same,growth inhibition,[16]; at 1.2 µM,-3%
same,growth inhibition,[16]; at 3.7 µM,-1%
same,growth inhibition,[16]; at 11.0 µM,0%
same,growth inhibition,[16]; at 33.0 µM,2%
same,growth inhibition,[16]; at 100.0 µM,0%
same,growth inhibition,[4]; at 1.2 µM,2%
same,growth inhibition,[4]; at 3.7 µM,2%
same,growth inhibition,[4]; at 11.0 µM,11%
same,growth inhibition,[4]; at 33.0 µM,31%
same,growth inhibition,[4]; at 50.0 µM,33.8%
same,growth inhibition,[4]; at 100.0 µM,70% (active)
same,growth inhibition,[5]; at 1.2 µM,0%
same,growth inhibition,[5]; at 3.7 µM,0%
same,growth inhibition,[5]; at 11.0 µM,1%
same,growth inhibition,[5]; at 33.0 µM,13%
same,growth inhibition,[5]; at 50.0 µM,22.9%
same,growth inhibition,[5]; at 100.0 µM,48%
same,growth inhibition,[6]; at 1.2 µM,1%
same,growth inhibition,[6]; at 3.7 µM,-1%
same,growth inhibition,[6]; at 11.0 µM,4%
same,growth inhibition,[6]; at 33.0 µM,13%
same,growth inhibition,[6]; at 100.0 µM,41%
same,growth inhibition,[7]; at 50.0 µM,44%
same,growth inhibition,[8]; at 1.2 µM,-5%
same,growth inhibition,[8]; at 3.7 µM,-8%
same,growth inhibition,[8]; at 11.0 µM,-10%
same,growth inhibition,[8]; at 33.0 µM,-13%
same,growth inhibition,[8]; at 100.0 µM,-5%
same,growth inhibition,[9]; at 50.0 µM,22.6%
same,growth inhibition,[10]; at 1.2 µM,-4%
same,growth inhibition,[10]; at 3.7 µM,-5%
same,growth inhibition,[10]; at 11.0 µM,-7%
same,growth inhibition,[10]; at 33.0 µM,-10%
same,growth inhibition,[10]; at 50.0 µM,-41%
same,growth inhibition,[10]; at 100.0 µM,-12%
same,growth inhibition,[11]; at 1.2 µM,-2%
same,growth inhibition,[11]; at 3.7 µM,0%
same,growth inhibition,[11]; at 11.0 µM,0%
same,growth inhibition,[11]; at 33.0 µM,0%
same,growth inhibition,[11]; at 100.0 µM,1%
same,growth inhibition,[12]; at 1.2 µM,0%
same,growth inhibition,[12]; at 3.7 µM,1%
same,growth inhibition,[12]; at 11.0 µM,2%
same,growth inhibition,[12]; at 33.0 µM,3%
same,growth inhibition,[12]; at 100.0 µM,7%
same,growth inhibition,[13]; at 1.2 µM,3%
same,growth inhibition,[13]; at 3.7 µM,10%
same,growth inhibition,[13]; at 11.0 µM,24%
same,growth inhibition,[13]; at 33.0 µM,50%
same,growth inhibition,[13]; at 100.0 µM,73% (active)
same,growth inhibition,[14]; at 50.0 µM,11.7%
same,growth inhibition,[15]; at 1.2 µM,37%
same,growth inhibition,[15]; at 3.7 µM,74% (active)
same,growth inhibition,[15]; at 11.0 µM,90% (active)
same,growth inhibition,[15]; at 33.0 µM,93% (active)
same,growth inhibition,[15]; at 100.0 µM,95% (active)
